PI4K2A block = qHTS for small molecular inhibitors of PI4K2A. Phosphatidylinositol 4-kinase type 2-alpha (Homo sapiens), Q9BTU6. purified PI4K2A, ADP-Glo luminescence, 1 h; hits give low values. activity change, negative = inhibition, % at 76.9 µM. actives 0.13% (n = 420,000); in the data active = activity change below about -50%; inconclusive = mostly about -30% to -49%;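 note: -100% = wells without enzyme as full effect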
Target sequence (Q9BTU6 whole entry, looked up): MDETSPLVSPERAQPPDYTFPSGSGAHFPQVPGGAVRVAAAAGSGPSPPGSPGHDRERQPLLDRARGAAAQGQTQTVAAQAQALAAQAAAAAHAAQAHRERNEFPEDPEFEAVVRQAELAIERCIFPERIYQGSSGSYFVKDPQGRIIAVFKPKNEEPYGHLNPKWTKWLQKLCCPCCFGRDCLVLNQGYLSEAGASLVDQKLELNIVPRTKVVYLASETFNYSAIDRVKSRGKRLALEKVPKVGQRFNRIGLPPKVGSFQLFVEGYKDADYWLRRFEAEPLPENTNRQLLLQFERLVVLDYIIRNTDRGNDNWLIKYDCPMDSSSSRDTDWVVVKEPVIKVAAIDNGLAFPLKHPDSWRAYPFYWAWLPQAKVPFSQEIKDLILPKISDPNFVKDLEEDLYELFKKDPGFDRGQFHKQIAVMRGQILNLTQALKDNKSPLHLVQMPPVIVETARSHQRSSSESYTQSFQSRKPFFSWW
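PI4K2A activity was measured by ADP-Glo luminescence: enzyme (4 ug/mL stock) and phosphatidylinositol (1.2 mM stock) in Tris pH 7.5/MgCl2/EGTA/Triton X-100 buffer were reacted with ATP (300 microM stock) for one hour at ambient temperature.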
A549 tox = Nrf2 qHTS screen for inhibitors: counterscreen for cytotoxicity; actives 0.16% (n = 390,000); A549 ARE-Fluc cells, CellTiter-Fluor viability, 18-24 h; AID 504648, 2011; Potency, µM (titrated, usually from 46 µM), for the others: at the top dose activity change, negative = cytotoxicity, hits mostly inhibitors; note: potency is the fitted concentration of half-maximal effect
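A549 ARE_Fluc cells in 5% FBS OPTI-MEM were exposed to compounds in concentration-response for 18-24 h at 37 deg C. Viability was read by CellTiter-Fluor fluorescence (Ex 405/Em 525) after 30 min, before the luciferase read.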
Giardia killer = Small Molecules that selectively kill Giardia lamblia: qHTS; Giardia lamblia trophozoite viability; activity change, % at 7.66 µM, hits read low; actives 0.15% (n = 340,000); AID 540267, 2011; in the data active = activity change below about -80%; inconclusive = between about -30% and that limit;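 note: parasites exposed to compound for two days anaerobically before the ATP read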
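Trophozoites 100 cells/well + cpd; 48 hrs, 37 deg C, anaerobic. ATPLite 1-Step added, 15-30 min RT, luminescence read (ATP-based viability).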
KB-3-1 cytotox = qHTS assay for MDR1-selective chemotherapeutics: Primary screen using the parental adenocarcinoma cell KB-3-1 | KB-3-1 viability, CellTiter-Glo ATP luminescence, 72 h | Potency, µM (top dose mostly 46.1 µM), usual class: cytotoxic | actives 1.4% (n = 400,000) | AID 1347075, 2019; note: potency is the fitted concentration of half-maximal effect; nearly all actives have a fitted effect of over 60% in size
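Using CellTiter-Glo luminescence, growth of non-resistant KB-3-1 adenocarcinoma cells is assessed 72 h after pin-tool compound addition at 37 °C. Normalized responses across the concentration series yield fitted curves.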
KB-V1 cytotox = qHTS assay for MDR1-selective chemotherapeutics: Primary screen using the drug-selected MDR subline cells KB-V1. Potency, µM (doses to about 46.1 µM), hits mostly cytotoxic. actives 3.4% (n = 400,000). KB-V1 MDR cells viability, CellTiter-Glo, 72 h; note: potency is the fitted concentration of half-maximal effect; nearly all actives have a fitted effect of over 60% in size
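Cells of the MDR subline KB-V1 are plated, dosed with compound at multiple concentrations, and incubated 72 h at 37 degrees C; CellTiter-Glo is then added and luminescence read after 10 min.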
Nrf2 inh = Nrf2 qHTS screen for inhibitors; A549 ARE-Fluc reporter, luciferase luminescence, 18-24 h; Potency, µM (top dose mostly 46 µM), inactives show at the highest dose activity change, negative = inhibition, usual class: inhibitors; actives 2.1% (n = 360,000); AID 504444, 2011; note: potency is the fitted concentration of half-maximal effect; nearly all actives have a fitted effect of over 60% in size
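Concentration-response testing used A549 ARE_Fluc cells at 5000 cells/well. Following an 18-24 h compound incubation, viability was read by fluorescence (Ex 405/Em 525) and luciferase output by luminescence.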
An asterisk follows results filed as active; i = inactive; ? = inconclusive; . = not tested or not shown; + = active, no number; ! = repeats disagree. Rows were chosen to be rich in hits. Some 5.7% of all compounds tested hit in one or more screens of this group. Unless noted, calls come from the whole dose curve; as a rule, active = well fitted curve in the direction sought with a large enough effect; inconclusive = small, poorly fitted or top-dose-only effect, or another doubt; inactive = no such curve, though single readings can be large; an effect the other way counts as inactive or inconclusive. Unless noted, % is set by controls: 0 for no effect and ±100 for the full control effect.

SMILES	PI4K2A block	A549 tox	Giardia killer	KB-3-1 cytotox	KB-V1 cytotox	Nrf2 inh
CC(NCCN(C)C)C1CCC2C3CCc4cc(O)ccc4C3CCC12C (configuration not stated)	6.4	?	?	i	?	13.0%
COc1ccc(-c2nc(NC(=O)C3CC(=O)N(Cc4ccco4)C3)sc2C)cc1 (configuration not stated)	-9.9	?	?	?	i	23.1µM*
CCOC(=O)[C@@H](C)N(Cc1ccc(OC)cc1)S(=O)(=O)N(Cc1ccccc1)[C@H](C(=O)OC)C(C)C	-2.0	-3.3%	-2.6	?	9.2µM*!	?
COc1cccc(NC(=O)CS(=O)(=O)Cc2nc(-c3ccc(C)cc3)oc2C)c1	-6.9	-15.0%	-24.2	i	i	25.9µM*
COc1ccc(C)cc1NS(=O)(=O)c1ccc(-c2cnc(C3CC3)o2)cc1	-0.7	?	-1.2	0.206µM*	?	?
COc1ccc(-c2nc3cccc(C)n3c2Nc2ccc(C)cc2)cc1	.	-4.4%	1.6	.	.	-6.4%
Cc1nn(-c2ccccc2)c(Cl)c1C(=O)N1CCN(c2ncnc3c2cnn3-c2ccccc2)CC1	13.0	?	1.0	?	?	20.6µM*
Cc1nc2ccccn2c1C(=O)NCc1ccc2c(c1)OCO2	-4.4	7.3%	-6.8	i	16.4µM*	-12.2%
CCOC(=O)c1c(NC(=O)CN2C(=O)NC(C)(c3ccccc3)C2=O)sc(C)c1C (configuration not stated)	3.4	-16.5%	10.3	16.4µM*	16.4µM*	?
COc1ccc(OC)c(NC(=O)C(C)OC(=O)c2cc3ccccc3[nH]2)c1 (configuration not stated)	-3.3	2.2%	3.5	?	i	18.4µM*
COc1cc2c(cc1OC)C(=O)CC2	-1.8	.	.	.	.	.
COc1ccc(/C=C/C(O)=C2/C(=O)NC3(C)CC2c2ccccc2O3)c(OC)c1OC (configuration not stated)	-14.5	-6.0%	4.1	?	i	?
N#C/C(=C(/O)c1ccc2c(c1)OCO2)c1nc2cc(C(F)(F)F)ccc2s1	-4.6	?	-15.4	14.6µM*	?	?
CCc1c(-c2ccccc2F)ncn1Cc1cccc(-c2ccccc2)c1	-4.9	.	.	?	?	.
Cc1ccc(C(=O)NCCN2C3=NC[C@H](Cc4ccc(O)cc4)N3C[C@H]2Cc2ccc(O)cc2)cc1Br	-2.9	-5.3%	-7.8	i	i	0.9%
Cn1cnc(S(=O)(=O)N2CCC(C(=O)N3CCN(c4ccc(Cl)cc4)CC3)CC2)c1	0.0	1.6%	.	.	.	.
COC(=O)c1ccc(S(=O)(=O)N2CCC(NC(=O)Cc3cccc(C)c3)CC2)cc1	3.8	.	.	.	.	.
O=C(O)c1ccc(/C=N/NC(=O)c2cc(-c3cccs3)nc3ccccc23)cc1	0.3	-3.3%	-8.5	i	?	22.1%
Cc1c(Cl)cccc1NS(=O)(=O)c1cc2c(cc1Cl)CCC(=O)N2	.	-1.9%	.	i	i	?
FC(F)(F)c1cccc(Nc2cc(-c3ccccc3)nc3ncnn23)c1	0.9	16.8%	0.5	i	?	-15.2%
C=C1C=C(C(F)(F)F)n2ncc(C(=O)NCc3ccc(F)cc3)c2N1	.	.	.	i	i	.
C[N+]1(CC(=O)c2ccc(-c3ccccc3)cc2)CCOCC1	.	.	.	i	i	.
Cc1ccc(-c2csc(NCCn3c(-c4ccncc4)nc4ccccc43)n2)cc1	2.2	0.8%	11.9	?	20.6µM*	?
CC(=O)c1ccc(OCC(=O)N(C2CCCCC2)C2CCS(=O)(=O)C2)cc1 (configuration not stated)	-3.9	-11.4%	-2.6	i	i	-0.5%
Cc1cc2c(s1)c1cnn(Cc3c(F)cc(F)cc3F)c(=O)c1n2C	.	-2.8%	.	.	.	6.3%
SMILES	PI4K2A block	A549 tox	Giardia killer	KB-3-1 cytotox	KB-V1 cytotox	Nrf2 inh
[Cl][In]([Cl])[Cl]	+	.	.	?	i	.
CC1CN(C(=O)C2CCCC2)C(C)CN1C(=O)C1CCCC1 (configuration not stated)	-0.9	8.7%	-8.6	i	10.3µM*	-15.4%
O=c1[nH]c2c(-c3nc(-c4ccc(F)cc4)cs3)c(O)cn2c2ccc(Br)cc12	.	.	.	i	i	.
Cc1ccc(S(=O)(=O)N(CC(=O)NC2CCC(C)CC2)c2cc(C)cc(C)c2)cc1 (configuration not stated)	-2.1	.	.	.	.	.
Cc1ccc(C2CC(=O)C=C(NCc3ccccc3)C2)cc1 (configuration not stated)	-2.4	-13.9%	-7.7	14.6µM*	20.6µM*	-9.4%
O=C(Nc1cccc(/C=C/c2nc3ccccc3c(=O)[nH]2)c1)c1ccccc1Cl	1.7	-15.9%	-11.6	?	i	?
C=CCN1C(=O)[C@@H](CC(=O)NCc2ccccc2)[C@]2(C(=O)OC)CCCCC=C12	-1.7	.	.	.	.	.
O=C(Nc1nc2c(s1)CCCC2)c1cccc(S(=O)(=O)N2CCCc3ccccc32)c1	-7.9	1.4%	33.0	?	i	20.6µM*
CCc1cccc(OCC(=O)Nc2ccc(C)c(S(=O)(=O)N3CCCCCC3)c2)c1	-3.4	-6.4%	2.0	i	i	?
CSCCC(NS(=O)(=O)c1ccc(Cl)cc1)C(=O)N1CCN(c2ccccc2)CC1 (configuration not stated)	0.3	-9.4%	-3.1	i	14.6µM*	1.4%
Clc1ccc(CNc2ccc(CNc3ncn[nH]3)cc2)c(Cl)c1	-1.8	2.1%	20.8	i	i	-1.5%
Cn1c(N)c(C(=O)COC(=O)C2(c3ccc(Cl)cc3)CCCC2)c(=O)n(C)c1=O	3.8	?	2.5	?	?	18.4µM*
Cc1ccc(NS(=O)(=O)c2ccc(NC(=O)CN(c3cc([N+](=O)[O-])ccc3C)S(C)(=O)=O)cc2)c(C)c1	5.4	?	-17.7	?	?	9.2µM*
COCc1cn(-c2ccc3c(c2)[C@]2(CC(=O)N(C)C2c2ccccc2)C(=O)N3CC(C)C)nn1 (some centres not stated)	4.1	.	.	.	.	.
c1ccc2c(c1)ncn2CCOCCOCCn1cnc2ccccc21	-2.7	-4.0%	23.7	i	i	-14.0%
O=C(COc1ccccc1C(=O)Nc1ccccc1)Nc1ccccc1Br	.	.	.	i	i	.
COc1ccc(-c2noc(CSc3nnc(-c4ccccc4)n3C)n2)cc1	-3.3	-4.8%	7.3	i	14.6µM*!	8.2%

Screening results as filed in PubChem.
